# Inconclusive results are not listed. A call without a number means that no potency is given here. Unmarked numbers belong to inactive results. Calls of active or inactive are those of the source. Calls follow the shape of the dose curve; as a rule, active = well fitted inhibition curve with a large enough effect; inconclusive = small, poorly fitted or top-dose-only effect; inactive = flat fitted curve, though single readings scatter.
# Assays:
# [1] = target: Glutathione peroxidase 1 (Homo sapiens) (UniProt P07203); assay: Primary qHTS Assay for Inhibitors of Recombinant Selenoprotein Glutathione Peroxidase 1 (GPX1) (AID 1845191); details: recombinant GPX1, GR-coupled NADPH fluorescence, 15 min; series mostly up to 48.8 µM
# Outline: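 NADPH consumption tracked by fluorescence at 340/450 nm between t=0 and t=15 min, room temperature. Final mix: 10 nM GPX1, 100 nM glutathione reductase, 1 mM GSH, 0.5 mM NADPH, 0.5 mM cumene hydroperoxide, 0.01% BSA; 30 min compound–enzyme preincubation.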
# [2] = target: Phospholipid hydroperoxide glutathione peroxidase GPX4 (Homo sapiens) (UniProt P36969); assay: Primary qHTS Assay for Inhibitors of Recombinant Selenoprotein Glutathione Peroxidase 4 (GPX4) (AID 1845192); details: recombinant GPX4, GR-coupled NADPH fluorescence, 15 min; series mostly up to 50 µM
# Outline: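 NADPH consumption followed by fluorescence at 340/450 nm, t=0 and after 15 min at room temperature. Reaction started with cumene hydroperoxide (0.5 mM final) after 30 min compound–GPX4 preincubation; final 200 nM GPX4, 100 nM GR, 1 mM GSH, 0.5 mM NADPH.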
# Also: nearly all actives have a fitted effect of over 65% in size.
# Chain of Glutathione peroxidase 1 (Homo sapiens) (P07203 whole entry, looked up): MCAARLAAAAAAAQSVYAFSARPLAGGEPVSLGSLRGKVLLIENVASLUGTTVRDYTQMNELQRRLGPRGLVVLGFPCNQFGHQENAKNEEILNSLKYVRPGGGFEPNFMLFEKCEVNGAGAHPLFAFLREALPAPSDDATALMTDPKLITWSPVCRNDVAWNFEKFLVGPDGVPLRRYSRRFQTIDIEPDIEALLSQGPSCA
# Chain of Phospholipid hydroperoxide glutathione peroxidase GPX4 (Homo sapiens) (P36969 whole entry, looked up): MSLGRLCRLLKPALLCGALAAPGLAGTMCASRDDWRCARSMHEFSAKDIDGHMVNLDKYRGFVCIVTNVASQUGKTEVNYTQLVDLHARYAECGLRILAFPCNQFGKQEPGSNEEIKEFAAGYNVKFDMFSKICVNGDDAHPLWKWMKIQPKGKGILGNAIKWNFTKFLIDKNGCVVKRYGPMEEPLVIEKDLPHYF
compound,measurement,setting,value
CC[C@H]1OC(=O)C[C@@H](O)[C@H](C)[C@@H](OC2OC(C)C(O)C(N(C)C)C2O)[C@@H](CCN2CCCCC2)C[C@@H](C)C(=O)/C=C/C(C)=C/[C@@H]1CN1CCCCC1 (stereo partly drawn),Potency,[1],inactive
same,Potency,[2],inactive
C[C@H]1O[C@]2(CS1)CN1CCC2CC1,Potency,[1],inactive
same,Potency,[2],inactive
COc1cc(/C=C\C(=O)N2CCN(CC(=O)N3CCCC3)CC2)cc(OC)c1OC,Potency,[1],inactive
same,Potency,[2],inactive
CC(C=CC1=C(C)CCCC1(C)C)=CC=CC(C)=CC(=O)Oc1c(C)c(C)c2c(c1C)CC[C@@](C)(CCC[C@H](C)CCC[C@H](C)CCCC(C)C)O2,outcome,[1],inactive [at 4.49 µM]
same,outcome,[2],inactive [at 4.52 µM]
CN[C@@H]1[C@@H](O)[C@@H](O[C@@H]2[C@@H](O)[C@H](OC3O[C@H](CN)[C@@H](O)[C@H](O)[C@H]3O)[C@@H](N)C[C@H]2NC(=O)[C@@H](O)CN)OC[C@]1(C)O (stereo partly drawn),Potency,[1],inactive
same,Potency,[2],inactive
COc1cc2c(cc1OC)[C@H]1C[C@@H](OC(=O)[C@@H](N)C(C)C)[C@H](CC(C)C)CN1CC2,Potency,[1],inactive
same,Potency,[2],inactive
CCC(=C(CC)c1ccc(OP(=O)(O)O)cc1)c1ccc(OP(=O)(O)O)cc1,"activity, negative = inhibition",[1],1.38% [at 0.4 µM]
same,"activity change, negative = inhibition",[2],1.61% [at 0.409 µM]
Clc1ccc(CCCOCCCN2CCCCC2)cc1,Potency,[1],inactive
same,Potency,[2],inactive
O=C(O)CSc1nnc(Br)n1-c1ccc(C2CC2)c2ccccc12,Potency,[1],inactive
same,Potency,[2],inactive
CC(C)=C/C(C)=N\Nc1nncc2ccccc12,Potency,[1],inactive
same,Potency,[2],inactive
CC[C@H](C)[C@@H]([C@@H](CC(=O)N1CCC[C@H]1[C@H](OC)[C@@H](C)C(=O)NCCc1ccccc1)OC)N(C)C(=O)[C@@H](NC(=O)[C@H](C(C)C)N(C)C)C(C)C,Potency,[1],inactive
same,Potency,[2],inactive
CCCC(=O)Nc1ncnc2c1ncn2C1O[C@@H]2COP(=O)(O)O[C@H]2[C@H]1OC(=O)CCC (stereo partly drawn),Potency,[1],inactive
same,Potency,[2],inactive
CN1CC(O)c2cc(N=NC(=N)N)c(O)cc21 (stereo not drawn),Potency,[1],inactive
same,Potency,[2],inactive
OC[C@H]1O[C@@H](OC[C@H]2O[C@@H](O[C@@H]3[C@@H](O)[C@H](O)O[C@H](CO)[C@H]3O)[C@H](O)[C@@H](O[C@@H]3O[C@H](CO)[C@@H](O)[C@H](O)[C@H]3O)[C@@H]2O)[C@H](O)[C@@H](O)[C@@H]1O,Potency,[1],inactive
same,Potency,[2],inactive
CCC(=O)Oc1ccc2c(c1)CC[C@@H]1[C@H]2CC[C@]2(C)[C@@H](OC(=O)CC)CC[C@@H]12,Potency,[1],inactive
same,Potency,[2],inactive
CN1N=C2CCN(C(=O)[C@H](COCc3ccccc3)NC(=O)C(C)(C)N)C[C@]2(Cc2ccccc2)C1=O,Potency,[1],inactive
same,Potency,[2],inactive
C[N+]1(C)[C@@H]2CC(OC(=O)C(O)(c3cccs3)c3cccs3)C[C@H]1[C@H]1O[C@@H]12 (stereo partly drawn),Potency,[1],inactive
same,Potency,[2],inactive
CO[C@@H]1C[C@H](O[C@H]2[C@H](C)[C@H](O[C@@H]3O[C@@H](C)C[C@@H](N(C)C)[C@H]3OC(C)=O)[C@H](C)C[C@]3(CO3)C(=O)[C@H](C)[C@H](OC(C)=O)[C@H](C)[C@H](C)OC(=O)[C@@H]2C)O[C@H](C)[C@H]1OC(C)=O,Potency,[1],inactive
same,Potency,[2],inactive
CO[C@H]1O[C@@H]2O[C@@]3(C)CC[C@H]4[C@H](C)CC[C@@H]([C@@H]1C)[C@@]24OO3,Potency,[1],inactive
same,Potency,[2],inactive
